Data from PubChem BioAssay (EPA / NIEHS).
Active and inactive are the calls of the source. Rule for the calls: active = hit-call score of the fitted dose curve at least 0.9, where 1 is the maximum; inactive = score below 0.9.

Legend:
[1] = molecular target: Aryl hydrocarbon receptor (Homo sapiens) (UniProt P35869); experiment: ATG_Ahr_CIS: Attagene CIS-FACTORIAL HepG2 Assay for human Aryl Hydrocarbon Receptor (Ahr) (AID 2282930); settings: HepG2 AhR cis-factorial reporter transcription; actives raise or lower the signal
In short: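 Following 24 h of chemical dosing, transfected HepG2 liver cells with cis-driven reporter units were lysed for RNA; reporter mRNA was quantified via RT-PCR and capillary electrophoresis, and responses fitted bidirectionally from DMSO.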

[2] = ATG_BRE_CIS: Attagene CIS-FACTORIAL HepG2 Assay for human Bone Morphogenetic Protein (BMP) Response Element (BRE) (AID 2282933); settings: HepG2 BMP response element reporter, Attagene transcription factor profiling; actives raise or lower the signal
In short: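 A HepG2 multiplex reporter system measured inducible reporter mRNA 24 h post-dosing. Detection: RT-PCR, 6-FAM primer extension, HpaI digestion, capillary electrophoresis. Activity fitted bidirectionally relative to DMSO.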

[3] = ATG_E_Box_CIS: Attagene CIS-FACTORIAL HepG2 Assay for human Enhancer Box (E-box) (AID 2282936); settings: HepG2 E-box cis-reporter transcription, actives raise or lower the signal
In short: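 Measured 24 h post-dosing in HepG2 cells transfected with multiple cis-regulated reporter units, signal being reporter mRNA induction detected by fluorescent RT-PCR with capillary electrophoresis; gain or loss fitted against DMSO.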

[4] = ATG_FoxO_CIS: Attagene CIS-FACTORIAL HepG2 Assay for human Forkhead box O (FoxO) (AID 2282943); settings: HepG2 Attagene cis-reporter, FoxO element, mRNA; actives raise or lower the signal
In short: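 24 h chemical exposure, HepG2 with transient cis-MRTU transfection. RNA extraction, oligo(dT) RT, reporter-specific PCR, primer-extension labelling, HpaI digestion, CE fragment analysis; bidirectional fit, DMSO baseline.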

[5] = molecular target: Heat shock factor protein 1 (Homo sapiens) (UniProt Q00613); experiment: ATG_HSE_CIS: Attagene CIS-FACTORIAL HepG2 Assay for human Heat Shock Transcription Factor 1 (HSE) (AID 2282953); settings: HepG2 HSE cis-reporter, Attagene RNA transcription; actives raise or lower the signal
In short: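 Liver-derived HepG2 cells carry transiently introduced multiple reporter units governed by cis promoters. Reporter RNA measured 24 h post-dose through reverse transcription, PCR amplification, fluorescent labelling and capillary electrophoresis, normalised to DMSO.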

[6] = ATG_RORE_CIS: Attagene CIS-FACTORIAL HepG2 Assay for human RAR-related Orphan Receptor Element (RORE) (AID 2282959); settings: HepG2 Attagene cis-factorial RORE reporter, mRNA; actives raise or lower the signal
In short: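 HepG2 cells carrying transiently transfected cis-regulated reporter units; RORE-driven reporter mRNA quantified 24 h post-dosing by RT-PCR, 6-FAM primer extension, HpaI digestion and capillary electrophoresis. Bidirectional fit versus DMSO.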

[7] = ATG_SREBP_CIS: Attagene CIS-FACTORIAL HepG2 Assay for human Sterol Regulatory Element Binding (SREBP) (AID 2282962); settings: HepG2 Attagene cis-factorial SREBP reporter, mRNA; actives raise or lower the signal
In short: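 Readout: fluorescent reporter-transcript peaks resolved by capillary electrophoresis after RT-PCR. Cells were human HepG2 carrying transfected cis-promoter reporter constructs, dosed for 24 h. Gain or loss of signal was fitted against DMSO controls.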

[8] = molecular target: Signal transducer and activator of transcription 3 (Homo sapiens) (UniProt P40763); experiment: ATG_STAT3_CIS: Attagene CIS-FACTORIAL HepG2 Assay for human Signal Transducer and Activator of Transcription 3 (STAT3) (AID 2282963); settings: HepG2, Attagene cis-factorial STAT3 reporter transcription; actives raise or lower the signal
In short: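 Uses human liver HepG2 transiently carrying cis-regulated reporter transcription units. Following 24 h dosing, reporter mRNA induction was detected by RT-PCR and capillary electrophoresis, analysed bidirectionally versus DMSO.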

[9] = ATG_TA_CIS: Attagene CIS-FACTORIAL HepG2 Assay for human TA Basal Promoter (AID 2282964); settings: HepG2 Attagene CIS-factorial TA basal promoter reporter; actives raise or lower the signal
In short: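 Background internal-marker endpoint from a 52-component HepG2 cis-reporter panel. Cells treated 24 h; reporter transcripts quantified via RT-PCR and CE fluorescence against DMSO baseline.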

[10] = ATG_TCF_b_cat_CIS: Attagene CIS-FACTORIAL HepG2 Assay for human T-Cell-Factor with beta-catenin (TCF/b-cat) (AID 2282965); settings: HepG2 TCF/beta-catenin cis-reporter transcription, actives raise or lower the signal
In short: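 In this cis-format system, transfected HepG2 cells report endogenous transcription factor activity. Readout after 24 h exposure is reporter transcript abundance from RT-PCR and capillary electrophoresis, analysed for gain or loss of signal versus DMSO.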

[11] = ATG_TGFb_CIS: Attagene CIS-FACTORIAL HepG2 Assay for human Transforming Growth Factor (TGF) (AID 2282967); settings: HepG2 Attagene CIS TGFb reporter, mRNA transcription; actives raise or lower the signal
In short: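 Liver HepG2 line, cis-factorial reporter panel, 24 h dosing. Quantitation: RT-PCR products labeled with 6-FAM, cut with HpaI, resolved by capillary electrophoresis; DMSO-referenced bidirectional analysis.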

[12] = molecular target: X-box-binding protein 1 (Homo sapiens) (UniProt P17861); experiment: ATG_Xbp1_CIS: Attagene CIS-FACTORIAL HepG2 Assay for human X-box Binding Protein 1 (XBP1) (AID 2282972); settings: HepG2 XBP1 cis-element reporter, Attagene multiplex; actives raise or lower the signal
In short: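 Read-out: fluorescent reporter mRNA fragments resolved by capillary electrophoresis after RT-PCR. Human HepG2 liver cells carried transfected cis-promoter reporter units and were exposed to chemicals for 24 hours. Gain or loss of signal fitted relative to DMSO baseline.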

[13] = molecular target: Transcriptional activator Myb (Homo sapiens) (UniProt P10242); experiment: ATG_Myb_CIS: Attagene CIS-FACTORIAL HepG2 Assay for human Myeloblastosis (Myb) Proto-Oncogene Transcription Factor (AID 2282986); settings: HepG2 Attagene CIS-FACTORIAL Myb reporter transcription; actives raise or lower the signal
In short: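 Transiently transfected HepG2 cells carrying a multiplexed cis-promoter reporter set report endogenous Myb activity after 24 h compound exposure. Reporter mRNA is read by RT-PCR with capillary electrophoresis of fluorescent products, fitted bidirectionally against DMSO.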

[14] = molecular target: Nuclear respiratory factor 1 (Homo sapiens) (UniProt Q16656); experiment: ATG_NRF1_CIS: Attagene CIS-FACTORIAL HepG2 Assay for human Nuclear Respiratory Factor 1 (NRF1) Orphan Gene (AID 2282987); settings: HepG2 NRF1 cis-element reporter, Attagene multiplex; actives raise or lower the signal
In short: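 HepG2 cells transiently transfected with multiple cis-regulated reporter units, exposed 24 h. Reporter mRNAs measured by RT-PCR, fluorescent labelling, HpaI digestion and capillary electrophoresis; bidirectional fitting against DMSO.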

[15] = molecular target: Myc proto-oncogene protein (Homo sapiens) (UniProt P01106); experiment: ATG_Myc_CIS: Attagene CIS-FACTORIAL HepG2 Assay for human Myelocytomatosis (Myc) Proto-Oncogene Transcription Factor (AID 2282990); settings: HepG2, Attagene cis-reporter transcription factor activity; actives raise or lower the signal
In short: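 DMSO-normalised, bidirectionally fitted reporter mRNA signal. HepG2 cells transfected with cis reporter constructs, treated 24 h; transcripts detected by RT-PCR, 6-FAM primer extension and CE.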

[16] = ATG_NRF2_ARE_CIS: Attagene CIS-FACTORIAL HepG2 Assay for human Nuclear Factor Erythroid 2 Related Factor 2 (NFR2) response to Antioxidant Response Elements (ARE) (AID 2282992); settings: HepG2 Attagene ARE/NRF2 reporter, transcription factor activity; actives raise or lower the signal;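 for AC50: reporter mRNA level measured by RT-PCR and capillary electrophoresis fluorescence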
In short: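 Readout: reporter mRNA quantified by RT-PCR plus FAM-labelled primer extension, HpaI digestion and capillary electrophoresis, 24 h after dosing transfected HepG2 cells. Gain or loss of signal is fitted bidirectionally against DMSO baseline.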

[17] = ATG_Oct_MLP_CIS: Attagene CIS-FACTORIAL HepG2 Assay for human Octamer-Binding Transcription Factor (Oct) (AID 2282993); settings: HepG2 Attagene cis-factorial Oct reporter, mRNA; actives raise or lower the signal
In short: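 Using HepG2 cells bearing transfected cis-reporter constructs, mRNA induction was read after 24 h by fluorescent RT-PCR and capillary electrophoresis, with DMSO defining baseline for gain- or loss-of-signal fits.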

[18] = molecular target: Cellular tumor antigen p53 (Homo sapiens) (UniProt P04637); experiment: ATG_p53_CIS: Attagene CIS-FACTORIAL HepG2 Assay for human p53 Transcription Factor (AID 2282994); settings: HepG2 p53 cis-element reporter, Attagene mRNA; actives raise or lower the signal
In short: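 Read-out: reporter mRNA by RT-PCR plus capillary electrophoresis with fluorescence detection. Human HepG2 liver cells carried transfected multi-reporter cis-element constructs, dosed 24 h. Gain or loss of signal fitted bidirectionally against DMSO control.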

[19] = molecular target: Hypoxia-inducible factor 1-alpha (Homo sapiens) (UniProt Q16665); experiment: ATG_HIF1a_CIS: Attagene CIS-FACTORIAL HepG2 Assay for human Hypoxia Inducible Factor 1 (HIF1A) (AID 2282951); settings: HepG2 Attagene cis-factorial HIF1a reporter transcription; actives raise or lower the signal
In short: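 HepG2 cells transiently transfected with multiple cis-regulated reporter transcription units measure endogenous transcription factor activity. After 24 h exposure, reporter mRNA is quantified by RT-PCR with 6-FAM labelling, HpaI digestion and capillary electrophoresis. Bidirectional fitting against DMSO.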

[20] = ATG_Sox_CIS: Attagene CIS-FACTORIAL HepG2 Assay for human SRY-box transcription factor (SOX) (AID 2282960); settings: HepG2 Attagene cis-factorial SOX reporter, mRNA; actives raise or lower the signal
In short: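 HepG2 cells transiently transfected with multiple cis-regulated reporter units, then dosed for 24 h. Reporter mRNA quantified by RT-PCR, fluorescent labelling, HpaI digestion and capillary electrophoresis; bidirectional fit versus DMSO.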

Measured: AC50

Chain of Hypoxia-inducible factor 1-alpha (Homo sapiens) (Q16665 whole entry, looked up): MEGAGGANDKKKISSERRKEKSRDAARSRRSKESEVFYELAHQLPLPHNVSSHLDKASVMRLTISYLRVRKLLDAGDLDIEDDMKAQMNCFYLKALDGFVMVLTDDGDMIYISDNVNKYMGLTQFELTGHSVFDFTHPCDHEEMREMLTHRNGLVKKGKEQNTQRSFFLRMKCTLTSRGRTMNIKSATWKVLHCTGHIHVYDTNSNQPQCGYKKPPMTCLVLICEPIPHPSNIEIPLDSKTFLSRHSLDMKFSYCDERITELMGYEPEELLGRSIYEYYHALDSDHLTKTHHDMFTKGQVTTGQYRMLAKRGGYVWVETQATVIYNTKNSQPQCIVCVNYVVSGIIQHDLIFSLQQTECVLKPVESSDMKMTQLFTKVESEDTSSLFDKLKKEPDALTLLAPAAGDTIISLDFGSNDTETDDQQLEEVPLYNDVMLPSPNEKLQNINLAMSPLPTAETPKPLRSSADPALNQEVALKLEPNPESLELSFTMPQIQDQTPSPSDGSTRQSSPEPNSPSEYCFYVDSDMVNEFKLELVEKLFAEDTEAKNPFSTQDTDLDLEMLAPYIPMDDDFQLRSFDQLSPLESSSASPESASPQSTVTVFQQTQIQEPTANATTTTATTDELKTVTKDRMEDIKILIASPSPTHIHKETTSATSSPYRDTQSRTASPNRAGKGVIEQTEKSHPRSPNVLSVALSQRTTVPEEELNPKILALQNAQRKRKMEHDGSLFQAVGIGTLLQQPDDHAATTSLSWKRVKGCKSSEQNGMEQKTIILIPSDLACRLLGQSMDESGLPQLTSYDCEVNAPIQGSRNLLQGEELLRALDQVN
Chain of Heat shock factor protein 1 (Homo sapiens) (Q00613 whole entry, looked up): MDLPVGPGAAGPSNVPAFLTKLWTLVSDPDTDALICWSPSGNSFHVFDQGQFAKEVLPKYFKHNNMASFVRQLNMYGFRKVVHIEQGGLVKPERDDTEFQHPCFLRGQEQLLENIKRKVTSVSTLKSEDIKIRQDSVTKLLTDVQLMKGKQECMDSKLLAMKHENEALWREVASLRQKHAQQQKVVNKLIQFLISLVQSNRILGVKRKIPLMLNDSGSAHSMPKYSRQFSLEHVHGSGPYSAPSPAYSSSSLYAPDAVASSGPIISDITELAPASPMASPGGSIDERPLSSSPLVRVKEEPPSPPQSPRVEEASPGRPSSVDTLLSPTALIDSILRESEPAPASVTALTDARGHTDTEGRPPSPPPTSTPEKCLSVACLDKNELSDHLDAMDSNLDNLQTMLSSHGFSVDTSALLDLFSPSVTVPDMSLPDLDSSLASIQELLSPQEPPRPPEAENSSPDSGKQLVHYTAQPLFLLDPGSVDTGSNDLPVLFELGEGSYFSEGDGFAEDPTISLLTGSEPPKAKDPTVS
Chain of Nuclear respiratory factor 1 (Homo sapiens) (Q16656 whole entry, looked up): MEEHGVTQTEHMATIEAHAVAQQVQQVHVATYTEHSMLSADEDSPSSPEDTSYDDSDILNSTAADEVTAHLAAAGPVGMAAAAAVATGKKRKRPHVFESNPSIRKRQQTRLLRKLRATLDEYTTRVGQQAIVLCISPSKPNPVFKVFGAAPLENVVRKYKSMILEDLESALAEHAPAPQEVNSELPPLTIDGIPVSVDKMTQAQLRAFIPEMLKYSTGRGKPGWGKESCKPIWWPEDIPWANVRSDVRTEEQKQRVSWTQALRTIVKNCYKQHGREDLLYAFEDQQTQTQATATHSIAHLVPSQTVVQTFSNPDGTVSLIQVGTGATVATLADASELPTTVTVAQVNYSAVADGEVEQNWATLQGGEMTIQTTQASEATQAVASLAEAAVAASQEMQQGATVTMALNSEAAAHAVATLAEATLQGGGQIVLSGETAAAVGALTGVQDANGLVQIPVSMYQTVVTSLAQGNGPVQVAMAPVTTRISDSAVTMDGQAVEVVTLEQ
Chain of Signal transducer and activator of transcription 3 (Homo sapiens) (P40763 whole entry, looked up): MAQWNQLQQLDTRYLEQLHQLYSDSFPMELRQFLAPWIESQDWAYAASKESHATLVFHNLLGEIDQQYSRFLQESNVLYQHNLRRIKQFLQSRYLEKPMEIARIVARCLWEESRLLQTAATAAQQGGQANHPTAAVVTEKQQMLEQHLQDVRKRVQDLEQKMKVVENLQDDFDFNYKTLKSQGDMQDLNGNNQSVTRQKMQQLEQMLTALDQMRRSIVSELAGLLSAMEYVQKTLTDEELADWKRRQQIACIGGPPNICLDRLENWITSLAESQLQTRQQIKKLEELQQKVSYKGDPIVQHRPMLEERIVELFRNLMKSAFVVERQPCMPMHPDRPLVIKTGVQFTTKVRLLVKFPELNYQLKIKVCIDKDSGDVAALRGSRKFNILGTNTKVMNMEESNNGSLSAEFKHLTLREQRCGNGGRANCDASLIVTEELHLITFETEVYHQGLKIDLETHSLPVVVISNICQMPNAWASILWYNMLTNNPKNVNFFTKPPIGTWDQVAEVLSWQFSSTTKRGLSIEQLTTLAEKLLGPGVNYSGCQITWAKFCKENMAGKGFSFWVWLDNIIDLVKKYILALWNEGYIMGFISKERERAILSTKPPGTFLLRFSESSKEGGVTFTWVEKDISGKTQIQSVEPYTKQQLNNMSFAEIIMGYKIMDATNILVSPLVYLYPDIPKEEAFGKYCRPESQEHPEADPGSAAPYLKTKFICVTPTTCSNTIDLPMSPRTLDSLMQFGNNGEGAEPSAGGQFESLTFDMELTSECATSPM
Chain of X-box-binding protein 1 (Homo sapiens) (P17861 whole entry, looked up, the tested form may be a part): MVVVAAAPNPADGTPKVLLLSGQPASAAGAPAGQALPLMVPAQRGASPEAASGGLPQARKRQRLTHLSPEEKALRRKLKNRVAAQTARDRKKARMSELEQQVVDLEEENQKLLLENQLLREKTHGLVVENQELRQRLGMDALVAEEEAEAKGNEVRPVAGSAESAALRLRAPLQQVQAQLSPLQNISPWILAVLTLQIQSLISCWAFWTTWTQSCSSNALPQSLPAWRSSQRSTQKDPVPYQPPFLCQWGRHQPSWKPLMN
Chain of Myc proto-oncogene protein (Homo sapiens) (P01106 whole entry, looked up): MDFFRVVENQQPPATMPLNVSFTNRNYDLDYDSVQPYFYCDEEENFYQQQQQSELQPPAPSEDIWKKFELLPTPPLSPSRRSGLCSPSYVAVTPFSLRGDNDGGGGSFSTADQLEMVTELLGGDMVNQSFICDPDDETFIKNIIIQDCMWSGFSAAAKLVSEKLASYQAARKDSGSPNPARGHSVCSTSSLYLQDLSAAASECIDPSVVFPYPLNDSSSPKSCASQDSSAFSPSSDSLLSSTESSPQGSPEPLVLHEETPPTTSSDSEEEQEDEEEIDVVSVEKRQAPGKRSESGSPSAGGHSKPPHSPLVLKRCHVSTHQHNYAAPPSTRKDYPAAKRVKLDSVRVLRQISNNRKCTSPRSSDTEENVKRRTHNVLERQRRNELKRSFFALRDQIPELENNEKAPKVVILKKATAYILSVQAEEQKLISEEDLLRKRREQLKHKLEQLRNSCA
Chain of Aryl hydrocarbon receptor (Homo sapiens) (P35869 whole entry, looked up): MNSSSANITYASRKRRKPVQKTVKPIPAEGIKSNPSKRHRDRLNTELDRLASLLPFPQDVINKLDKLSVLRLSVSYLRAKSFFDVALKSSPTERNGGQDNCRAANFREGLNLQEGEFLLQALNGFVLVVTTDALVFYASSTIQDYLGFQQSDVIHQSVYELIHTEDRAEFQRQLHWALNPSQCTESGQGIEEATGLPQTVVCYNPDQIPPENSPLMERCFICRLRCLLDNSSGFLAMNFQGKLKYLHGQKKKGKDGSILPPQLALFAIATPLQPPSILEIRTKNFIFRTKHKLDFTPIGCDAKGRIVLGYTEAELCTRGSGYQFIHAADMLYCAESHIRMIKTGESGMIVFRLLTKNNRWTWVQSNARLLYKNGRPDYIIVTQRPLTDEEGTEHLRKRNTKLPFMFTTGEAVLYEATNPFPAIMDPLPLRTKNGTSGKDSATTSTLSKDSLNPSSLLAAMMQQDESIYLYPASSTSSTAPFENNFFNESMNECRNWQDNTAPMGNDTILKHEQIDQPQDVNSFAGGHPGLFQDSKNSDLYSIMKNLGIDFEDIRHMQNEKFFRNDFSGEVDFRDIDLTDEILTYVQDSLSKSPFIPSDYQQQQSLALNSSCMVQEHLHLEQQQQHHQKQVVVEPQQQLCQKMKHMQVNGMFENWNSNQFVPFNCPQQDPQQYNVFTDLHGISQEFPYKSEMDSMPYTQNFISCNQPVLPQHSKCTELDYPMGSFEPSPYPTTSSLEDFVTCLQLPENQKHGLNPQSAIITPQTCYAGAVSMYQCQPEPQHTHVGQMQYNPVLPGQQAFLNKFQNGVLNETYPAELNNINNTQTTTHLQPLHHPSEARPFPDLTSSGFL
Chain of Cellular tumor antigen p53 (Homo sapiens) (P04637 whole entry, looked up): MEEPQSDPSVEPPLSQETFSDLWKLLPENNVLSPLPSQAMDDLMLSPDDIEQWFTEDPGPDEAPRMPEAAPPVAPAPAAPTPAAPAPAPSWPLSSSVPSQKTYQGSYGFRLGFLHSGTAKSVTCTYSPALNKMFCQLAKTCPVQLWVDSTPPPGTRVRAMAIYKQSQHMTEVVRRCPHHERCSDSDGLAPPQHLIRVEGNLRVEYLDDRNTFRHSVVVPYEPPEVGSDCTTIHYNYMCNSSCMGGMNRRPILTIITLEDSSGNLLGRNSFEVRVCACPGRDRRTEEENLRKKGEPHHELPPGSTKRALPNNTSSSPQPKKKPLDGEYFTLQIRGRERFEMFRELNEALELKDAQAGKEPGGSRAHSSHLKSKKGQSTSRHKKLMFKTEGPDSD

O=C1C=CC(=O)C=C1
inactive: [2] | [3] | [4] | [5] | [6] | [7] | [8] | [9] | [10] | [11] | [12] | [13] | [14] | [15] | [17] | [18]
active: [1] 2.15 µM | [16] 57.4 µM

Cc1ccc(C)c2ccccc12
inactive: [2] | [4] | [19] | [5] | [6] | [20] | [7] | [8] | [9] | [10] | [11] | [12] | [13] | [14] | [15] | [16] | [17]
active: [1] 27.7 µM

CCC[N+](=O)[O-]
inactive: [2] | [3] | [19] | [5] | [6] | [7] | [8] | [9] | [10] | [11] | [12] | [13] | [14] | [15] | [16] | [17] | [18]
active: [1] 68.9 µM

c1cc(OCC2CO2)ccc1Cc1ccc(OCC2CO2)cc1 (stereo unspecified)
inactive: [2] | [4] | [19] | [6] | [9] | [11] | [13]
active: [3] 53.2 µM | [5] 62.6 µM | [20] 33.4 µM | [7] 33.4 µM | [8] 54.8 µM | [10] 35.2 µM | [12] 19.8 µM | [15] 22.9 µM | [16] 8.95 µM | [17] 25.3 µM | [18] 55.3 µM

O=C(O)c1cc[c]([Hg][Cl])cc1
inactive: [1] | [2] | [3] | [19] | [5] | [6] | [20] | [7] | [8] | [9] | [10] | [11] | [13] | [14] | [15]
active: [12] 7.19 µM | [16] 11.1 µM | [17] 6.74 µM | [18] 7.47 µM
